We go through 14 compounds from PubChem BioAssay (NCATS).

Each structure is given as a SMILES string. Results filed as inconclusive are left out. Active and inactive are the calls of the source. Calls follow the shape of the dose curve; as a rule, active = well fitted inhibition curve with a large enough effect; inconclusive = small, poorly fitted or top-dose-only effect; inactive = flat fitted curve, though single readings scatter.

Holding throughout (experiment): qHTS profiling for inhibitors of Plasmodium falciparum proliferation (AID 504749); also: nearly all actives have a fitted effect of over 60% in size
Holding throughout (details): P. falciparum in erythrocytes, SYBR Green DNA, 72 h; series mostly up to 28.7 µM
A general note: Quantitative high-throughput screening tests each substance at several concentrations.

Experiment [1] deals with DIV17. In short, it runs like this:
(§1)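 Parasite proliferation within erythrocytes, 72 h exposure. Endpoint: SYBR Green I fluorescence after overnight lysis at room temperature. Controls: 0.29 uM artemisinin, DMSO.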

Experiment [2] has as its system DIV30. In short, it runs like this:
as §1

Experiment [3] relates to Dd2. In short, it runs like this: as §1
In experiment [4] the test system is ECU. In short, it runs like this:
as §1

Experiment [5] has as its system FAB9. In short, it runs like this: as §1
Experiment [6] concerns GB4. In short, it runs like this: as §1
The test system of experiment [7] is HB3. In short, it runs like this: as §1
Experiment [8] concerns ICS. In short, it runs like this:
as §1

The subject of experiment [9] is JCK. In short, it runs like this:
as §1

Experiment [10] concerns N140. In short, it runs like this:
as §1

Experiment [11] relates to P93_24. In short, it runs like this:
as §1

The subject of experiment [12] is P94_40. In short, it runs like this:
as §1

The subject of experiment [13] is PAD. In short, it runs like this: as §1
In experiment [14] the test system is PC15. In short, it runs like this:
as §1

Experiment [15] concerns PC26. In short, it runs like this: as §1
For experiment [16], the system named is PC49. In short, it runs like this: as §1
Experiment [17] deals with SC27B. In short, it runs like this: as §1
For experiment [18], the system named is TAB109. In short, it runs like this:
as §1

In experiment [19] the test system is TAB113. In short, it runs like this:
as §1

Experiment [20] deals with TAB165. In short, it runs like this: as §1
Potency is read from the fitted curve at half-maximal effect.

For the compound `O=NN(CCCl)C(=O)NC1CCCCC1`, the Potency result in experiment [1], in experiment [2], in experiment [3], in experiment [4], in experiment [5] and in experiment [6] was “inactive” each time. The Potency result in [7], in [8], in experiment [9], in experiment [10], in [11] and in experiment [12] was “inactive” in each case. For the same compound, the Potency entry in [13], in [14], in experiment [15], in experiment [16], in experiment [17] and in [18] was “inactive” throughout. Further, the Potency entry in experiment [19] and in experiment [20] was “inactive” in each case.
On to `CC(C)(Sc1cc(C(C)(C)C)c(O)c(C(C)(C)C)c1)Sc1cc(C(C)(C)C)c(O)c(C(C)(C)C)c1`, for which the Potency entry in [1], in experiment [2], in [3], in experiment [4], in experiment [5] and in [6] was “inactive” each time. Further, the Potency result in experiment [9], in experiment [10], in experiment [11], in experiment [12], in [13] and in experiment [14] was “inactive” throughout. Also, the Potency result in experiment [15], in experiment [16], in experiment [17], in [18], in experiment [19] and in experiment [20] was “inactive” throughout. For the same compound, in experiment [8], the Potency was 3.16 µM (active).
With `COc1cnc(NS(=O)(=O)c2ccc(N)cc2)nc1`, the Potency result in experiment [1], in experiment [2], in experiment [3], in experiment [4], in [5] and in experiment [6] was “inactive” in each case. For the same compound, the Potency entry in [7], in experiment [8], in experiment [9], in [10], in [12] and in experiment [13] was “inactive” each time. For the same compound, the Potency result in experiment [14], in experiment [15], in experiment [16], in [17], in [18] and in experiment [19] was “inactive” in each case. The Potency result in experiment [20] is “inactive”.
In the case of `COc1cc(NCc2ccc3nc(N)nc(N)c3c2C)cc(OC)c1OC`, the Potency is 0.239 µM (active) in [1]; 4.78 µM (active) in experiment [2]; 0.631 µM (active) in experiment [3]; 0.005 µM (active) in [4]; 0.0045 µM (active) in experiment [5]; 0.0015 µM (active) in experiment [6]. Also, the Potency in experiment [7] is 0.0316 µM (active); in experiment [8] it was 0.794 µM (active); in experiment [9], 7.08 µM (active); in experiment [10], 0.447 µM (active); in [11], 0.398 µM (active); in [12], 0.891 µM (active). For the same compound, the Potency is 0.316 µM (active) in experiment [13]; 0.316 µM (active) in experiment [14]; 0.675 µM (active) in experiment [15]; 0.501 µM (active) in [16]; 2.24 µM (active) in [17]; 1 µM (active) in [18]. Also, the Potency in experiment [19] is 2.51 µM (active); in [20], 1.12 µM (active).
With `N[C@@H](C(=O)N[C@@H]1C(=O)N2C(C(=O)O)=C(Cl)CS[C@H]12)c1ccccc1`, the Potency entry in experiment [1], in [2], in [3], in experiment [4], in experiment [5] and in experiment [6] was “inactive” in each case. The Potency entry in experiment [7], in experiment [8], in experiment [9], in experiment [10], in experiment [11] and in [12] was “inactive” in each case. Further, the Potency result in [13], in experiment [14], in experiment [15], in experiment [16], in experiment [17] and in experiment [18] was “inactive” each time. For the same compound, the Potency result in experiment [19] and in experiment [20] was “inactive” each time.
With `C[C@]12C=CC(=O)C=C1CC[C@@H]1[C@@H]2C(=O)C[C@@]2(C)[C@H]1CC[C@]2(O)C(=O)CO`, the Potency result in [1], in experiment [2], in [3], in [4], in experiment [5] and in experiment [6] was “inactive” throughout. In addition, the Potency result in experiment [7], in [8], in experiment [9], in [10], in experiment [11] and in [12] was “inactive” in each case. In addition, the Potency entry in experiment [13], in experiment [14], in [15], in experiment [16], in experiment [17] and in experiment [18] was “inactive” each time. Besides, in [20], the Potency result was “inactive”.
Consider `Cc1nnc(NS(=O)(=O)c2ccc(N)cc2)s1`, for which the Potency entry in [1], in experiment [2], in experiment [3], in experiment [4], in experiment [5] and in experiment [6] was “inactive” throughout. The Potency result in experiment [7], in experiment [8], in experiment [9], in experiment [10], in experiment [11] and in [12] was “inactive” in each case. Further, the Potency entry in experiment [14], in experiment [15], in [16], in [17], in experiment [18] and in experiment [19] was “inactive” in each case. Also, the Potency entry in experiment [20] was “inactive”.
Consider `CN1CCN(c2c(F)cc3c(=O)c(C(=O)O)cn4c3c2OCN4C)CC1`, for which the Potency entry in [1], in experiment [2], in experiment [3], in [4], in experiment [5] and in [6] was “inactive” in each case. For the same compound, the Potency entry in [7], in experiment [8], in [9], in [10], in experiment [12] and in [13] was “inactive” throughout. Further, the Potency entry in [14], in [15], in experiment [16], in [17], in experiment [18] and in experiment [19] was “inactive” each time. In addition, the Potency result in [20] was “inactive”.
For the compound `CNCC[C@H](Oc1cccc2ccccc12)c1cccs1`, the Potency in experiment [1] is 3.01 µM (active); in [2], 10.7 µM (active); in [3], 6.31 µM (active); in experiment [4], 11.2 µM (active); in experiment [6], 12 µM (active); in experiment [8], 3.16 µM (active). Moreover, the Potency in [10] is 8.91 µM (active); in experiment [11], 3.16 µM (active); in [12] it was 10 µM (active); in experiment [13], 11.2 µM (active); in [14] it was 5.01 µM (active); in experiment [15], 8.49 µM (active). In addition, the Potency in [16] is 4.47 µM (active); in [18] it was 7.08 µM (active); in experiment [19], 8.91 µM (active); in experiment [20], 12.6 µM (active). Moreover, the Potency result in experiment [5] is “inactive”.
For the compound `CCOC(=O)[C@H](CCc1ccccc1)N[C@H]1CS[C@H](c2cccs2)CN(CC(=O)O)C1=O`, the Potency entry in experiment [1], in experiment [2], in [3], in experiment [5], in experiment [7] and in [9] was “inactive” throughout. For the same compound, the Potency result in experiment [14], in experiment [15], in experiment [16], in [18] and in [19] was “inactive” each time.
Turning to `CC1=NN(c2ccccc2)C(=O)C1`, the Potency entry in experiment [1], in experiment [2], in [3], in experiment [4], in experiment [5] and in [6] was “inactive” each time. For the same compound, the Potency entry in experiment [7], in [9], in [10], in experiment [11], in experiment [12] and in experiment [13] was “inactive” in each case. Further, the Potency entry in experiment [14], in experiment [15], in experiment [16], in [17], in [18] and in [19] was “inactive” throughout. The Potency result in [20] was “inactive”.
As for `CCOC(=O)c1ccc(C#Cc2ccc3c(c2)C(C)(C)CCS3)nc1`, the Potency entry in [1], in [2], in [3], in experiment [4], in experiment [5] and in experiment [6] was “inactive” each time. In addition, the Potency entry in [7], in experiment [9], in experiment [10], in experiment [11], in experiment [12] and in [13] was “inactive” in each case. The Potency entry in experiment [14], in experiment [16] and in experiment [17] was “inactive” each time.
Regarding `O=S(=O)(O)CCS`, the Potency result in [1], in experiment [2], in experiment [3], in [4], in experiment [5] and in experiment [6] was “inactive” each time. Also, the Potency entry in [7], in [8], in [9], in experiment [10], in [11] and in experiment [12] was “inactive” in each case. Further, the Potency entry in [13], in experiment [14], in experiment [15], in [16], in [17] and in experiment [18] was “inactive” each time. The Potency entry in experiment [19] and in experiment [20] was “inactive” each time.
`CCn1cc(C(=O)O)c(=O)c2cc(F)c(N3CCN(C)CC3)cc21`: the Potency result in experiment [1], in experiment [2], in experiment [5], in [6], in experiment [7] and in experiment [9] was “inactive” in each case. For the same compound, the Potency result in [10], in experiment [13], in [14], in experiment [15] and in experiment [16] was “inactive” each time. In [3], the Potency was 12.6 µM (active).
